This is an account of results in PubChem BioAssay (NCATS).

A short description of assay [1]: Cytotoxicity counterscreen for inhibitors of SARS-CoV-2 cell entry (AID 1645845). Also: nearly all actives have a fitted effect of over 50% in size. The following applies: outcome: dose series up to 57.1 µM unless noted. An outline of the steps:
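ATP-content luminescence (ATPLite 1step, 15 min RT) read after 48 h compound exposure of Expi293F cells stably expressing human ACE2; normalized to cells-only wells and media-only wells.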
On the technique in general: A counterscreen serves to expose hits that act by an unwanted route or on another target.

Assay [2] can be described thus: Primary qHTS to identify inhibitors of SARS-CoV-2 cell entry (AID 1645846). Also: nearly all actives have a fitted effect of over 45% in size. The following applies: SARS-CoV-2 pseudovirus cell entry assay, luminescence; activity change, negative = inhibition: at 57.1 µM (top of the series) unless noted. An outline of the steps:
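Using luciferase-reporting pseudoviruses carrying Wuhan-Hu-1 spike, the screen tracks entry into stably ACE2-expressing cells over 48 hr. Activity is expressed relative to spike particles versus particles lacking any fusion protein.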

“And” between values parts separate entries of the source, which are not always exact repeats. Equal values may be shown once. Inconclusive results are not listed. The source made the active and inactive calls. Calls follow the shape of the full dose curve.
Potency is read from the fitted curve at half-maximal effect.

As to `CC1(C)CN(C(=O)c2ccc(-c3cccc4nc(NC(=O)C5CC5)nn34)cc2)C1`, the Potency entry in assay [1] was “inactive”. In assay [2], the activity change, negative = inhibition is -61.8%.

Regarding `COc1ncc(Nc2ncc([C@H](C)N3CCN(S(C)(=O)=O)CC3)cc2-c2nc(C)nc(N)n2)cc1F`, the Potency result in assay [1] was “inactive”. Also, the activity change, negative = inhibition in assay [2] was -47.8%.

On to `N#Cc1ccnc(Nc2cc(C3CCN(C4COC4)CC3)cc(N3CCC(F)(F)C3)n2)c1`, for which the values for the Potency in assay [1] and in assay [2] were 8.91 µM (active) and 3.16 µM (active), respectively.

Regarding `N#Cc1ccc(Cn2cncc2CN2CCN(c3cccc(Cl)c3)C(=O)C2)cc1`, the Potency entry in assay [1] and in assay [2] was “inactive” throughout.

Turning to `Nc1nc(OCc2cc(Br)cs2)c2[nH]cnc2n1`, the Potency result in assay [1] and in assay [2] was “inactive” in each case.

Take `CC(=NNC(=O)c1cccc(S(=O)(=O)N2CCOCC2)c1)c1cc(Cl)ccc1O`: the Potency entry in assay [1] was “inactive”. The activity change, negative = inhibition in assay [2] was -7.45%.

Consider `C[C@]12CCC3[C@@H](CC[C@H]4NC(=O)C=C[C@]34C)[C@@H]1CC[C@@H]2C(=O)Nc1cc(C(F)(F)F)ccc1C(F)(F)F` (stereo not given in full), for which, in assay [1], the Potency result was “inactive”. Further, in assay [2], the activity change, negative = inhibition was -7.71%.

With `CNC(=O)Cn1cc(-c2ccc3c(c2)C(F)CC32NC(=O)N(CC(=O)N(Cc3ccc(F)cc3)[C@@H](C)C(F)(F)F)C2=O)cn1` (stereo not given in full), in assay [1], the Potency entry was “inactive”. Moreover, the activity change, negative = inhibition in assay [2] was -19.9% and -7.29%.

As to `C=CC(=O)N1C[C@H](Nc2ncnc3[nH]ccc23)CC[C@@H]1C`, the Potency result in assay [1] and in assay [2] was “inactive” each time.

Take `CCN(C(=O)c1ccccc1OC)c1cc2c(cc1N1CCNC[C@H]1C)n(C)c(=O)n2C`: in assay [1], the Potency entry is “inactive”. For the same compound, the activity change, negative = inhibition in assay [2] was -9.57%.

In the case of `CCOC(=N)c1nc2ccc3ncnc(Nc4cc(F)c(F)cc4Cl)c3c2s1`, the Potency entry in assay [1] was “inactive”. The activity change, negative = inhibition in assay [2] was -20.9%.

Turning to `OC1CCC([C@H](O)C[C@H]2c3c(F)cccc3-c3cncn32)CC1` (stereo not given in full), the Potency entry in assay [1] and in assay [2] was “inactive” throughout.

`COc1ccc(Oc2cc(NCCC(F)(F)F)c3ncc(-c4ccc(C(=O)NC5CC5)c(C)c4)n3n2)c(F)c1F`: the Potency entry in assay [1] was “inactive”. Further, in assay [2], the activity change, negative = inhibition is -12.1%.

`C=C1/C(=C/C=C2\CCCC3(C)[C@@H]([C@H](C)/C=C/C=C/C(O)(CC)CC)CC[C@@H]23)C[C@@H](O)C[C@@H]1O` (stereo not given in full): the Potency result in assay [1] and in assay [2] was “inactive” in each case.

Regarding `Cc1ccc(-c2ccc3ncc4c(c3n2)n(C2CCN(C(=O)[C@H](C)O)CC2)c(=O)n4C)cn1`, the Potency entry in assay [1] is “inactive”. In assay [2], the activity change, negative = inhibition is -95.8%.

As to `O=C(/C=C/c1ccc(CN(CCO)CCc2c[nH]c3ccccc23)cc1)NO`, in assay [1], the Potency entry is “inactive”. Besides, the activity change, negative = inhibition in assay [2] is -7.55%.

With `CCC(=O)NC[C@H](Cc1ccc(OCCc2nc(-c3ccccc3)oc2C)cc1)N/C(C)=C\C(=O)c1ccc(C(F)(F)F)cc1`, in assay [1], the Potency result was “inactive”. In assay [2], the activity change, negative = inhibition was -18.7%.

Consider `N#C[C@@H]1C[C@@H]2C[C@@H]2N1C(=O)[C@@H](N)C12CC3CC(CC(O)(C3)C1)C2`, for which the Potency result in assay [1] was “inactive”. In assay [2], the activity change, negative = inhibition was -14.2%.

Regarding `COc1cc2ncnc(Oc3cccc(NC(=O)Nc4cc(C(C)(C)C(F)(F)F)on4)c3)c2cc1OC`, the Potency result in assay [1] was “inactive”. Also, the activity change, negative = inhibition in assay [2] is -20.7%.

As to `O=C(O)c1cnn(-c2nc3cc(OC(F)(F)F)c(Cl)cc3[nH]2)c1`, the Potency entry in assay [1] and in assay [2] was “inactive” in each case.

Consider `Cc1nc2cccc(N)c2c(=O)n1C1CCC(=O)NC1=O` (stereo not given), for which the Potency entry in assay [1] is “inactive”. For the same compound, the activity change, negative = inhibition in assay [2] is -12.7%.

Regarding `N=C(N)c1ccc2nc(-c3cc(CC(=O)N[C@@H](CC(=O)O)C(=O)O)cc(-c4cc(S(N)(=O)=O)ccc4O)c3O)[nH]c2c1`, the Potency result in assay [1] and in assay [2] was “inactive” each time.

For the compound `CN(C)c1cccc(-c2c3c(=O)n(-c4ccccc4Cl)[nH]c3cc(=O)n2C)c1`, the Potency result in assay [1] was “inactive”. In addition, in assay [2], the activity change, negative = inhibition is -19.6%.

Regarding `Cc1cc(I)ccc1Nc1c(C(=O)NOCC2CC2)cc(F)c(F)c1F`, the Potency in assay [1] is 17.8 µM (active); in assay [2], 12.6 µM (active).

Consider `CC(=O)N[C@H]1[C@H](O[C@@H]2c3ccc(c(Cl)c3)Oc3cc4cc(c3O[C@@H]3O[C@H](CO)[C@@H](O)[C@H](O)[C@H]3NC(=O)CCCCCCCC(C)C)Oc3ccc(cc3Cl)C[C@H]3NC(=O)[C@H](N)c5ccc(O)c(c5)Oc5cc(O)cc(c5)[C@H](NC3=O)C(=O)N[C@H]4C(=O)N[C@H]3C(=O)N[C@@H]2C(=O)N[C@@H](C(=O)O)c2cc(O)cc(O[C@H]4O[C@H](CO)[C@@H](O)[C@H](O)[C@@H]4O)c2-c2cc3ccc2O)O[C@H](CO)[C@@H](O)[C@@H]1O`, for which the Potency result in assay [1] is “inactive”. For the same compound, the activity change, negative = inhibition in assay [2] was -12.4%.

With `Cc1cc(-c2cc(OC(=O)c3ccccc3)ccc2Cl)cc2nnc(Nc3ccc(OCCN4CCCC4)cc3)nc12`, in assay [1], the Potency entry was “inactive”. Also, in assay [2], the activity change, negative = inhibition is -21.1% [at 27.1 µM].

Regarding `O=C(O)CNC(=O)c1nc(Cl)c2ccccc2c1O`, the Potency entry in assay [1] was “inactive”. Also, the activity change, negative = inhibition in assay [2] was -5.6%.

As to `COc1cc(C(=O)O)ccc1NC(=O)[C@@H]1N[C@@H](CC(C)(C)C)[C@](C#N)(c2ccc(Cl)cc2F)[C@H]1c1cccc(Cl)c1F`, in assay [1], the Potency result was “inactive”. Further, the activity change, negative = inhibition in assay [2] was found to be 1.92%.

With `CC(=O)Nc1ccc(C(=O)NC(C)(C)C)cc1`, the Potency entry in assay [1] and in assay [2] was “inactive” each time.

Consider `O=C(Nc1ccccc1)Nc1ccc(-c2ccc(C(=O)[C@@H]3CCC[C@H]3C(=O)O)cc2)cc1`, for which the Potency result in assay [1] was “inactive”. In assay [2], the activity change, negative = inhibition was -45.3%.
